# Test results taken from ChEMBL document CHEMBL1157539, “Thousands of chemical starting points for antimalarial lead identification” (Nature, 2010).
# What was measured:
# Assay type in all cases: functional
# [1] = system: Plasmodium falciparum; test: GSK_TCMDC: Inhibition of Plasmodium falciparum 3D7 in whole red blood cells, using parasite LDH activity as an index of growth. Test compounds present at 2uM
# [2] = system: Plasmodium falciparum; test: GSK_TCMDC: Inhibition of Plasmodium falciparum Dd2 in whole red blood cells, using parasite LDH activity as an index of growth. Test compounds present at 2uM
# [3] = system: HepG2; test: GSK_TCMDC: Percent inhibition of human HepG2 cell line. Test compounds present at 10uM.
SMILES,Inhibition [1] [%],Inhibition [2] [%],Inhibition [3] [%]
CN1CCN(CCCN(Cc2ccc(-c3cccc(CNCc4ccc5c(c4)OCO5)c3)cc2)C(=O)Nc2ccccc2)CC1.O=C(O)C(F)(F)F,100,87,51
CCOc1cc(NCCSCc2nc[nH]c2C)nc2ccccc12,92,10,4
O=C(Nc1ccc(Cl)cc1)Nc1cccc(-c2cccc(-c3nc4ccccc4[nH]3)c2)c1,100,56,70
CC(C)CNCc1ccc(-c2ccc(CN(CCCN3CCN(C)CC3)C(=O)CCC3CCCC3)cc2)cc1.O=C(O)C(F)(F)F,96,87,50
O=C(O)C(F)(F)F.OCC1CCN(Cc2ccc(-c3cccc(-c4nc5cc(C(F)(F)F)ccc5[nH]4)c3)cc2)CC1,99,73,19
COc1cc(C(=O)N2CCN(C(C)C)CC2)ccc1CN(C)CCCN1CCN(c2cccc(Cl)c2Cl)CC1.Cl,100,87,56
O=C(NCc1cccc(F)c1)Nc1ccc(-c2cccc(-c3nc4cc(F)ccc4[nH]3)c2)cc1,88,2,31
O=C(NC(c1ccccc1)c1ccc2cccnc2c1O)c1ccccc1 (stereo unspecified),94,63,53
Br.CN(CCON1C(=N)N=C(N)NC1(C)C)c1ccccc1,97,93,64
COC(=O)C1=CNC=C(C(=O)OC)C1c1ccc(Cl)c([N+](=O)[O-])c1,93,79,0
CN(C)CCCNCc1ccc(-c2ccc(C(F)(F)F)cc2)cc1,96,35,30
Cc1ccc(C(=O)NCC2CCN(c3ccc(C(F)(F)F)cc3NC(=O)c3ccco3)CC2)cn1,91,73,9
O=C(NC1CCCCC1)C1CCCN(C(=O)c2ccc(O)c(-c3ccc(Cl)c(Cl)c3)c2)C1 (stereo unspecified),89,42,22
CC(C)N1CCN(C(=O)c2ccc(CNCCCN3CCN(c4cccc(Cl)c4Cl)CC3)s2)CC1.Cl,100,44,51
CC(C)CNCc1cccc(-c2ccc(CNc3ccc4ncccc4c3)cc2)c1.O=C(O)C(F)(F)F,94,32,13
O=C(/C=C/c1ccc(Cl)c(Cl)c1)NCCCCCN1CCC(NC(=O)Nc2ccc(Oc3ccccc3)cc2)C1 (stereo unspecified),99,6,35
CC(=O)Nc1cccc(C(=O)Nc2cccc(-c3ccc(-c4nc5cc(C(F)(F)F)ccc5[nH]4)s3)c2)c1,98,46,80
N#Cc1ccc(C=Cc2nccc3c2[nH]c2ccccc23)cc1,97,28,33
COc1ccc(CN(C)CCOc2ccc(NC(=O)c3cccc4c(=O)cc(-c5ccccc5)[nH]c34)cc2)cc1OC,98,44,13
OC(CNCc1ccccc1Oc1ccccc1)c1cccc(C(F)(F)F)c1 (stereo unspecified),100,98,0
Cc1cccc2nc(-c3ccc(-c4cccc(CNCc5ccccc5)c4)cc3)[nH]c12.O=C(O)C(F)(F)F,100,52,3

SMILES,Inhibition [1] [%],Inhibition [2] [%],Inhibition [3] [%]
CN(C)c1ccc(CN2CCC(CNC(=O)c3cc(-c4cccc(F)c4)cs3)C2)cc1.O=C(O)C(F)(F)F (stereo unspecified),96,13,48
CCc1ccc(NC(=O)c2cccc(CN3CCCN(Cc4cccc(O)c4)CC3)c2)cc1.O=C(O)C(F)(F)F,99,50,53
COc1cc(Br)ccc1N1CCN(CCCCNC(=O)c2ccc(NC(=O)c3ccc(Cl)cc3)cc2)CC1.Cl,96,33,55
O=C(/C=C/c1ccc([N+](=O)[O-])cc1)N1CCC(CCN2CCC(c3c[nH]c4ccccc34)CC2)CC1,100,48,60
Cc1noc(-c2ccc(NC[C@@H](C)NC[C@H](O)c3cccc(Cl)c3)cc2)n1,97,84,11
COc1ccc(CNc2cc(C)nc3sc4c(c23)CCC2(C4)OCCO2)cc1,96,2,4
Cc1cc(Cl)c(S(=O)(=O)NC2CCCC2)cc1OCC(=O)NC1CCCCC1,97,91,19
O=C(/C=C/c1ccc(Cl)c(Cl)c1)N1CCC(CCN2CCC(c3c[nH]c4cc5c(cc34)OCO5)CC2)CC1,99,65,46
Oc1c(Cl)cc(Nc2nccc(Nc3ccc(Oc4ccccc4)cc3)n2)cc1Cl,99,26,8
CCOc1ccc2[nH]c(C)cc(=NN=Cc3ccccc3F)c2c1,100,99,0
COc1ccc(C2CC(c3cccs3)=NN2C(=O)CNc2cccc(C#N)c2)cc1OC (stereo unspecified),87,35,8
CCOc1c(CNCCCCCCNCc2ccc3ccccc3c2OCC)ccc2ccccc12.CS(=O)(=O)O,99,78,100
CC(C)CNC(=S)N1CCCN(c2nc3ccc(Cl)cc3s2)CC1,95,11,28
CN(C)CCCNc1ccnc2cc(Cl)ccc12,100,100,10
O=C(Nc1ccc(N2CCN(Cc3c[nH]c4cc(F)ccc34)CC2)cc1)c1ccccc1-c1ccc(C(F)(F)F)cc1,85,7,20
O=C(Nc1ccsc1)Nc1cccc(-c2cccc(-c3nc4ccccc4[nH]3)c2)c1,100,55,61
O=C(C=Cc1ccc(Cl)c(Cl)c1)NCCCCCN1CCC(CCCNC(=O)c2sc3ccccc3c2Cl)CC1,93,40,99
COc1cccc(C(=O)C2CC2CN(C)CC(O)c2cc(C)c(OC)cc2C)c1.O=C(O)C(F)(F)F (stereo unspecified),88,73,8
CC(=O)Nc1cccc(C(=O)Nc2nc3ccc(-c4cc(=O)[nH]c(Nc5ccccc5Cl)n4)cc3[nH]2)c1,99,62,0
O=C(Nc1cccc(CN2CCCN(Cc3cccnc3)CC2)c1)c1ccc(Cl)c(Cl)c1.O=C(O)C(F)(F)F,84,19,16
COc1cc(OC)cc(C(=O)Nc2cccc(-c3cn4ccc(C)cc4n3)c2)c1,86,45,4

SMILES,Inhibition [1] [%],Inhibition [2] [%],Inhibition [3] [%]
COC(=O)CCCCOc1cc(Cc2cnc(N)nc2N)cc(OC)c1OC,97,0,0
COc1ccc2nccc(N3CCC(NCCNS(=O)(=O)c4ccc5c(c4)NC(=O)CS5)C3)c2n1.Cl (stereo unspecified),97,18,12
Cc1ccc(NC(=O)Nc2ccc(Cl)c(C(F)(F)F)c2)cc1-c1ccc(C(=O)NCCN2CCOCC2)cc1,98,31,52
Cl.Cn1c(=O)n(C)c2cc(CNCCNc3ccnc4cc(Cl)ccc34)ccc21,100,96,17
CC(C)C(=O)NC(c1cccs1)c1cc(Cl)c2cccnc2c1O (stereo unspecified),91,91,23
O=C(NCCCCN1CCC(c2cccc3ccccc23)CC1)c1ccc(-c2ccc(C(F)(F)F)cn2)cc1,91,36,31
Cc1ccc(Nc2nc(C)cc(Nc3cccc(C#N)c3)n2)cc1,100,96,14
O=C(O)C(F)(F)F.c1cc(CNCC2CCCO2)cc(-c2cccc(-c3nc4ccccc4[nH]3)c2)c1 (stereo unspecified),100,7,15
COc1cc2nc(SCCCC#N)n(C3CCCCCC3)c(=N)c2cc1OC,89,9,0
CC(C)N1CCN(C(CN2CCN(CCCOc3ccc4ccccc4c3)CC2)c2ccc(F)cc2)CC1.Cl (stereo unspecified),100,91,59
CC(=O)c1cccc2[nH]c(C(=O)NC3CCC(CCN4CCc5ccc(C#N)cc5C4)CC3)cc12.Cl (stereo unspecified),96,0,12
Br.N=C1N=C(N)NC2(CCCCC2)N1OCCCOc1cccc2ccccc12,95,96,67
O=C(NCCc1ccccc1)[C@H](Cc1ccccc1)Nc1ccnc(NCC2CCCCC2)n1.O=C(O)C(F)(F)F,86,53,11
Cc1ccc2[nH]c3c(NCCCN(C)C)ncnc3c2c1,99,0,1
COc1ccc2[nH]c(C)cc(=NN=Cc3ccccc3)c2c1,80,6,4
c1ccc(CN2CCCN(c3ccc4c(c3)CCN(Cc3ccc(-c5ncc[nH]5)cc3)CC4)CC2)cc1,100,73,6
Cc1ccccc1CN1CCCN(Cc2ccc(C(=O)Nc3ccc(Cl)cc3)cc2)CC1.O=C(O)C(F)(F)F,93,15,48
CC(CCCCCC(=O)Nc1ccc(CC(C)NCCc2cccc(Cl)c2)cc1)NCCc1cccc(Cl)c1 (stereo unspecified),91,37,99
Fc1ccc2[nH]c(-c3cccc(-c4ccc(CNCc5cnn(-c6ccccc6)n5)cc4)c3)nc2c1.O=C(O)C(F)(F)F,98,22,18
COc1ccc(-c2ccc(CNC(=O)c3ccc(Cl)cc3)c(F)c2)cc1CN1CCCN(C)CC1.O=C(O)C(F)(F)F,99,48,25
